# Screens (PubChem BioAssay)
# In the library only some 3.5% were active in any assay of this set; here they are far more common.
# TEAD-YAP block – TEAD-YAP interaction inhibition; inhibition, % at 9.12 µM; AID 1259422; actives 1.4% (n = 640,000); HEK-TIYL cells, TEAD-Gal4/YAP UAS-luciferase luminescence; in the data active = inhibition above about 32%;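 also: 0% = median of test compound wells and 100% = reference inhibitor wells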
# FBW7 act – human FBW7 E3 ligase activation, primary screen; Q969H0; AlphaScreen FBW7–phospho-cyclin E peptide binding, activator screen; normalized activity (activation), % at 26.1 µM; actives 0.13% (n = 650,000); in the data active = normalized activity above about 1.9%;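 also: purified mutant Fbw7 with reduced substrate affinity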
# MITF primary – human MITF inhibition, primary screen; AlphaScreen MITF homodimerization, bead proximity signal; inhibition, % at 2.6 µM; AID 1259374; O75030; actives 0.91% (n = 650,000); in the data active = inhibition above about 50%;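 also: 0% = vehicle wells with protein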
# GPR151 ag – activates the human receptor GPR151. Q8TDV0. PathHunter beta-arrestin GPR151 cells, luminescence. activation, % at 11.2 µM. actives 1% (n = 650,000); in the data active = activation above about 4.9%;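 also: 0% = median of compound wells and 100% = cells with positive control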
# Target sequence (Q8TDV0 whole entry, looked up): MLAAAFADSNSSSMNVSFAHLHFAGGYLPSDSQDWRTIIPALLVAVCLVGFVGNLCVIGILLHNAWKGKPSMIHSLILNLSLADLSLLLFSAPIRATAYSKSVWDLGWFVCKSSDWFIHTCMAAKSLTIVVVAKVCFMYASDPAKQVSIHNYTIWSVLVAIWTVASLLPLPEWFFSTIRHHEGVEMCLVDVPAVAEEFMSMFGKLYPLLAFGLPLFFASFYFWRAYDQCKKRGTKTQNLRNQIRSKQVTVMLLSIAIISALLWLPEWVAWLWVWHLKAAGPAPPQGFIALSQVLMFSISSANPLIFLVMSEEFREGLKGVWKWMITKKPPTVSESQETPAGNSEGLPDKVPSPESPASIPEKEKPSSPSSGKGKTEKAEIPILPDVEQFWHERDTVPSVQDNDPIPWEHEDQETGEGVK
# GPR151 confirm – confirmation of human GPR151 activators | shares compounds with GPR151 ag | GPR151 PathHunter beta-arrestin cells, luminescence, 90 min; % of EA-reagent control over plate median | activation, % at 11.2 µM | 6,700 tested, under 10 active | AID 1508609;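 active = mean percent activation across replicates above the confirmation screen cutoff of 4.91%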
# GPR119 ag – activates human GPR119 in a GPR151 counter-screen. shares compounds with GPR151 ag. GPR119 PathHunter beta-arrestin cells, luminescence, 90 min; 0 = compound-well median, 100 = enzyme-acceptor control. activation, % at 11.2 µM. actives 0.3% (n = 6,700). AID 1508611;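 active = mean percent activation in the counterscreen above 29.09%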;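 also: counterscreen on off-target GPR119 to flag nonselective hits from the GPR151 activator screen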
# Active calls of the source: *; nt = no result shown; ! = not active in a repeat.
SMILES,TEAD-YAP block,FBW7 act,MITF primary,GPR151 ag,GPR151 confirm,GPR119 ag
COc1ccc(C(=O)N2CCN(C)CC2)cc1[N+](=O)[O-],-2.8,0.3,7.4,0.9,nt,nt
COc1cccc(CNC(=O)c2nc3ccc(-c4ncnc5[nH]ccc45)cc3c(=O)[nH]2)c1,-8.7,-0.1,-2.8,1.0,nt,nt
O=C(Cn1c(-c2ccccn2)nc2ccccc21)Nc1nc2ccccc2s1,0.9,0.1,-4.7,6.0*,0.1,3.6
O=C(c1ccc(C(F)(F)F)nc1)N1CCC(c2nc(-c3cccnc3)no2)CC1,-9.2,-0.1,13.8,-0.1,nt,nt
Cc1cc(N)n(-c2ccccc2C(F)(F)F)n1,5.5,0.0,14.6,0.2,nt,nt
COc1ccccc1N1CCN(S(=O)(=O)c2ccc(Br)cc2C)CC1,-6.5,-0.1,-17.4,8.5*,0.3,-7.3
O=C(O)C(=O)/C(=C\c1ccccc1)c1ccc2ccccc2n1,-21.7,0.5,20.7,-2.4,nt,nt
COc1ccccc1CNC(=O)CC1C(=O)NCCN1CCC(C)C (stereo not drawn),-0.2,0.0,1.7,5.8*,0.2,0.1
O=C(CSc1nc2cc(C(=O)NCC3CCCO3)ccc2c(=O)n1Cc1ccco1)NC1CCCCC1 (stereo not drawn),-0.8,0.1,-9.0,5.2*,-0.5,-2.4
O=C(Cn1c(-c2cccnc2)nc2ccccc21)N1CCCCCC1,10.0,0.1,-4.5,5.6*,0.0,2.3
CC(Oc1ccc(Cl)cc1)C(=O)NNC(=O)COc1cccc(F)c1 (stereo not drawn),11.1,0.4,5.7,-1.0,nt,nt
COc1ccc(-c2nc3ccccc3s2)cc1NC(C)=O,-42.3,0.0,6.9,4.9*,-0.3,-5.7
COc1ccc(N2C3=C(C(=O)CC(C)(C)C3)C(c3ccccc3)C3=C2c2ccccc2C3=O)cc1 (stereo not drawn),-6.4,0.0,-8.0,5.6*,0.2,-5.0
CC(C)C[C@@H]1NC(=O)[C@@H]2C[C@H](NCc3ccc(C(C)C)cc3)CN2C1=O,3.4,0.1,1.7,-0.6,nt,nt
Cc1ccc(CN2CCNC(=O)C2CC(=O)N2CCN(Cc3csc(C)n3)CC2)o1 (stereo not drawn),1.8,-0.1,-4.4,5.1*,0.3,1.6
O=C(NCc1ccccc1)c1ccc2nc(-c3ccc(N4CCOCC4)nc3)sc2c1,-24.1,-0.1,-5.5,0.6,nt,nt
CCN(C(=O)CSc1nnc(COc2ccccc2)o1)c1ccccc1,3.3,0.1,17.3,-0.2,nt,nt
O=C(Cc1ccccc1)Nc1cccc(N2C(=O)c3ccc(C(=O)O)cc3C2=O)c1,-3.7,0.1,23.4,1.0,nt,nt
CC(C)c1ccc(/C=C/c2cc(=O)n3ccsc3n2)cc1,5.1,0.1,-5.5,-1.1,nt,nt
Clc1ccc(N2CCN(Cc3ccco3)CC2)cc1,0.6,1.0,25.6,5.0*,0.3,6.6
C=CCn1c(=O)c2c(C)c(C)sc2n2c(Nc3ccccc3)nnc12,3.1,0.0,28.1,5.9*,-0.3,-10.4
Cc1ccc(C2C3=C(CC(C)(C)CC3=O)Nc3c2c(=O)n(C)c(=O)n3C)cc1 (stereo not drawn),0.8,-0.5,-3.6,7.5*,-0.1,-5.5
CCOc1ccc(NC(=O)C2c3ccccc3C(=O)N(C)C2c2ccc(OC)cc2)cc1 (stereo not drawn),2.4,0.8,9.6,-0.7,nt,nt
COc1ccc(CCNC(=O)c2csc(Nc3nc4ccccc4n3C)n2)cc1,2.3,0.0,10.3,1.1,nt,nt
COc1ccccc1C1CC(c2ccc(Cl)cc2)Nc2nnnn21 (stereo not drawn),1.2,0.0,8.2,5.2*,-0.4,-11.5
SMILES,TEAD-YAP block,FBW7 act,MITF primary,GPR151 ag,GPR151 confirm,GPR119 ag
O=C(CSc1ncnc2c1nnn2Cc1ccc(F)cc1)Nc1ccc(F)cc1,23.9,0.0,-6.1,1.2,nt,nt
O=C(CCCn1cccc1)Nc1ccc(F)cc1F,5.0,0.0,9.0,6.7*,-0.5,4.6
O=C1CCC(CCNCCOc2ccc(F)cc2)N1Cc1cccc(-n2cccn2)c1 (stereo not drawn),2.6,-0.2,-0.1,2.5,nt,nt
Cc1ccc2c(c1)-c1c(ssc1=S)C(C)(C)N2C(=O)c1ccccc1Cl,-3.8,-0.9,28.7,6.2*,-0.3,23.6
CS(=O)(=O)N(CC(=O)N1CCOCC1)c1ccc(Oc2ccccc2)cc1,-5.0,0.0,1.8,0.6,nt,nt
CCCNc1nc(Nc2ccc3ncccc3c2)ncc1C,-6.5,0.1,2.6,-0.9,nt,nt
O=C(Nc1ccccc1OC(F)F)c1ccc(F)cc1,-17.9,0.3,6.7,0.7,nt,nt
C=CCC(O)(CC=C)C(C)NC(=O)C1CC(Cc2cccc(Cl)c2)=NO1 (stereo not drawn),-1.8,-0.1,4.5,11.4*,1.1,9.2
COc1ccc(CCNC(=O)CCc2nc3cccnc3n2-c2ccccc2)c(OC)c1,3.9,0.0,-0.9,5.1*,-0.4,0.5
Cc1ccc(NC(=O)c2cc3c(=O)n4ccccc4nc3n2C)cc1F,0.9,0.8,13.8,5.6*,0.3,-1.9
COc1cccc(-c2cc(CC(=O)NCCC3=CCCCC3)no2)c1,-16.8,-0.1,-7.2,6.1*,-0.5,-3.9
COc1cccc(-c2n[nH]c(=S)n2C)c1,0.3,0.1,3.5,0.2,nt,nt
O=C(O)CCn1c(=O)oc2cc(S(=O)(=O)O)ccc21,4.6,-0.1,4.8,7.5*,1.6,-1.1
CCCCN(CC)C(=O)c1ccc([N+](=O)[O-])cc1Cl,4.1,-0.2,-18.1,7.7*,0.0,-4.8
O=C(Oc1ccccc1)c1cc2ccccc2oc1=O,-3.1,-0.1,-2.4,0.5,nt,nt
CC(NC(=O)c1nn2c(C(F)(F)F)cc(-c3ccccc3)nc2c1Cl)c1ccccc1 (stereo not drawn),2.3,-0.2,-6.8,-0.6,nt,nt
Cn1c2c(c(=O)n(C)c1=O)C(c1ccc(Cl)cc1)C1=C(CC(C)(C)CC1=O)N2 (stereo not drawn),-2.2,-0.1,-4.5,5.5*,1.3,3.9
COc1ccc(OCCn2c(-c3ccc(Cl)cc3)nc3ccccc3c2=O)cc1,-10.3,0.0,-2.9,-1.1,nt,nt
COc1cccc(C(=O)N2CCN(C(=O)c3cccc(Cl)c3)CC2)c1,16.0,0.0,22.3,-0.1,nt,nt
N#C/C(=C\c1ccc[nH]1)C(=O)N1CCc2ccccc2C1,-28.1,-0.2,0.0,5.3*,1.1,8.8
COc1ccc(C(NC(C)=O)c2cc(Cl)c3cccnc3c2O)cc1 (stereo not drawn),84.2*,-0.5,61.7*,5.1*,0.0,-7.8
Cn1cc(CN2CCOCC2)c(-c2ccc3c(c2)OCCO3)n1,11.3,-0.1,-0.7,9.2*,-0.1,3.1
COc1ccc(C(=O)Nc2cccc(C(=O)N3CCCC3)c2)cc1,-1.8,0.2,9.6,39.4*,1.6,6.5
